Measured values taken from PubChem BioAssay (EPA / NIEHS).
The source made the active and inactive calls. The calls were made as follows: active = hit-call score of the fitted dose curve at least 0.9, where 1 is the maximum; inactive = score below 0.9.

Experiments:
Conditions in all cases: mRNA level, 48 h; actives raise or lower the signal
[1] = read-out: flavin-containing dimethylaniline monooxygenases 3 (FMO3), FMO3 (gene 2328); assay: LTEA_HepaRG_FMO3: Life Technologies and Expression Analysis (LTEA) Assay for flavin-containing dimethylaniline monooxygenases 3 (FMO3) using HepaRG (AID 2283453);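 as to AC50: differentiated human HepaRG liver cells in serum-free induction medium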
Outline: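 Eight-point concentration-response in serum-free HepaRG cultures (top 100 uM, 0.5% DMSO, 48 h). Read-out: FMO3 mRNA level normalized to three endogenous control genes, fitted bidirectionally versus vehicle.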

[2] = read-out: Cytochrome P450 (CYP1A1), CYP1A1 (gene 1543); assay: LTEA_HepaRG_CYP1A1: Life Technologies and Expression Analysis (LTEA) Assay for Cytochrome P450 (CYP1A1) using HepaRG (AID 2283454)
Outline: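 HepaRG, 48 h post-plating switched to serum-free induction medium; 8-pt conc-response (top 100 uM, half-log, 0.5% DMSO), duplicates, 48 h. Lysis in RLT, TaqMan qRT-PCR for CYP1A1; gain or loss vs DMSO.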

[3] = read-out: CFLAR gene, CFLAR (gene 8837); assay: LTEA_HepaRG_CFLAR: Life Technologies and Expression Analysis (LTEA) Assay for CFLAR gene using HepaRG (AID 2283455)
Outline: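 Transcript level by qRT-PCR (normalized to ACTB, GAPDH and POLR2A) after 48 h chemical exposure of HepaRG cells, top concentration 100 uM with half-log steps, 0.5% DMSO vehicle, duplicates; fitted bidirectionally against DMSO baseline.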

[4] = read-out: Forkhead box O1 (FOXO1), FOXO1 (gene 2308); assay: LTEA_HepaRG_FOXO1: Life Technologies and Expression Analysis (LTEA) Assay for Forkhead box O1 (FOXO1) using HepaRG (AID 2283456)
Outline: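 FOXO1 transcript quantified by qRT-PCR after 48 h chemical exposure (top 100 uM, half-log steps, 0.5% DMSO) of HepaRG cells, housekeeping-normalized (ACTB/GAPDH/POLR2A). Changes fitted in both directions relative to vehicle.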

[5] = read-out: growth arrest and DNA damage 45 (GADD45A), GADD45A (gene 1647); assay: LTEA_HepaRG_GADD45A: Life Technologies and Expression Analysis (LTEA) Assay for growth arrest and DNA damage 45 (GADD45A) using HepaRG (AID 2283458)
Outline: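 Eight-point concentration-response in HepaRG cells: 48 h chemical exposure, 0.5% DMSO vehicle, top dose 100 uM. Normalized qRT-PCR mRNA readout with bidirectional fitting relative to DMSO.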

[6] = read-out: Forkhead box O3 (FOXO3), FOXO3 (gene 2309); assay: LTEA_HepaRG_FOXO3: Life Technologies and Expression Analysis (LTEA) Assay for Forkhead box O3 (FOXO3) using HepaRG (AID 2283459)
Outline: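 FOXO3 transcript measured by qRT-PCR (normalized to ACTB, GAPDH, POLR2A) after 48 h exposure of HepaRG cells in serum-free induction medium. Duplicates, eight half-log concentrations up to 100 uM, 0.5% DMSO; gain or loss fitted against DMSO.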

[7] = read-out: ABC Transporter (ABCB1), ABCB1 (gene 5243); assay: LTEA_HepaRG_ABCB1: Life Technologies and Expression Analysis (LTEA) Assay for ABC Transporter (ABCB1) using HepaRG (AID 2283460)
Outline: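 ABCB1 transcript level measured by TaqMan qRT-PCR against three housekeeping genes after 48 h chemical exposure of differentiated HepaRG cells. Top concentration 100 uM, half-log steps, eight points, 0.5% DMSO vehicle; bidirectional fit relative to DMSO.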

[8] = read-out: growth arrest and DNA damage 45 (GADD45B), GADD45B (gene 4616); assay: LTEA_HepaRG_GADD45B: Life Technologies and Expression Analysis (LTEA) Assay for growth arrest and DNA damage 45 (GADD45B) using HepaRG (AID 2283461)
Outline: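 HepaRG, ~100,000 cells/well, 48 h plating; serum-free induction medium; cpd 100 uM top, half-log x8, 0.5% DMSO, duplicate, 48 h; lysis in RLT, RNA isolation, qRT-PCR; norm ACTB/GAPDH/POLR2A; bidirectional fit vs DMSO.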

[9] = read-out: ABC Transporter (ABCC3), ABCC3 (gene 8714); assay: LTEA_HepaRG_ABCC3: Life Technologies and Expression Analysis (LTEA) Assay for ABC Transporter (ABCC3) using HepaRG (AID 2283462)
Outline: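 Human HepaRG, 48 h dosing, 8-pt half-log series from 100 uM, 0.5% DMSO vehicle, duplicates. ABCC3 mRNA by TaqMan qRT-PCR, housekeeping-normalized; bidirectional curve fit vs DMSO.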

[10] = read-out: ABC Transporter (ABCB11), ABCB11 (gene 8647); assay: LTEA_HepaRG_ABCB11: Life Technologies and Expression Analysis (LTEA) Assay for ABC Transporter (ABCB11) using HepaRG (AID 2283463)
Outline: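 ABCB11 transcript levels quantified by TaqMan qRT-PCR against three housekeeping genes after 48 h chemical exposure of HepaRG cultures. Concentrations up to 100 uM in half-log steps, 0.5% DMSO vehicle; both induction and suppression scored.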

[11] = read-out: ABC Transporter (ABCC2), ABCC2 (gene 1244); assay: LTEA_HepaRG_ABCC2: Life Technologies and Expression Analysis (LTEA) Assay for ABC Transporter (ABCC2) using HepaRG (AID 2283464)
Outline: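 HepaRG, 48 h post-plating; serum-free induction medium; cpd 8-pt, 100 uM top, half-log, 0.5% DMSO, duplicate, 48 h. Readout: ABCC2 mRNA by qRT-PCR, norm. ACTB/GAPDH/POLR2A. Bidirectional fit vs DMSO baseline.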

[12] = read-out: Broad substrate specificity ATP-binding cassette transporter ABCG2 (Homo sapiens) (UniProt Q9UNQ0); assay: LTEA_HepaRG_ABCG2: Life Technologies and Expression Analysis (LTEA) Assay for ABC Transporter (ABCG2) using HepaRG (AID 2283465)
Outline: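 ABCG2 transcript was quantified by TaqMan qRT-PCR against three housekeeping genes in HepaRG cells. Cells were treated in duplicate for 48 h across an 8-point half-log series up to 100 uM, with 0.5% DMSO vehicle. Gain or loss versus DMSO was fit.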

[13] = read-out: ATP-citrate lyase (ACLY), ACLY (gene 47); assay: LTEA_HepaRG_ACLY: Life Technologies and Expression Analysis (LTEA) Assay for ATP-citrate lyase (ACLY) using HepaRG (AID 2283466)
Outline: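 ACLY mRNA quantified by qRT-PCR on Fluidigm arrays against three housekeeping genes, after 48 h chemical treatment of HepaRG cells (top concentration 100 uM, half-log steps, 0.5% DMSO vehicle). Up- or down-regulation fitted relative to DMSO.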

[14] = read-out: Peroxisomal acyl-coenzyme A oxidase 1 (ACOX1) gene, ACOX1 (gene 51); assay: LTEA_HepaRG_ACOX1: Life Technologies and Expression Analysis (LTEA) Assay for Peroxisomal acyl-coenzyme A oxidase 1 (ACOX1) gene using HepaRG (AID 2283467)
Outline: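 ACOX1 transcript levels were quantified by TaqMan qRT-PCR against three housekeeping genes after 48 h chemical exposure of differentiated human HepaRG cells. Exposure used eight half-log steps topping at 100 uM, 0.5% DMSO vehicle, in duplicate. Bidirectional curve fits were made relative to DMSO.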

[15] = read-out: Alkaline Phosphatase, Placental (ALPP) gene, ALPP (gene 250); assay: LTEA_HepaRG_ALPP: Life Technologies and Expression Analysis (LTEA) Assay for Alkaline Phosphatase, Placental (ALPP) gene using HepaRG (AID 2283468);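 as to AC50: differentiated human HepaRG liver cells in serum-free induction medium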
Outline: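 HepaRG, 48 h plating then 48 h dosing, serum-free induction medium, 0.5% DMSO. 8 conc, half-log, max 100 uM, duplicates. Endpoint: ALPP transcript by qRT-PCR, housekeeping-normalized; gain or loss fitted vs DMSO.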

[16] = read-out: Bcl-2 (BAD) gene, BAD (gene 572); assay: LTEA_HepaRG_BAD: Life Technologies and Expression Analysis (LTEA) Assay for Bcl-2 (BAD) gene using HepaRG (AID 2283469)
Outline: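 Read-out: qRT-PCR of BAD mRNA, normalized to three housekeeping genes. Human HepaRG cultures got 48 h chemical exposure in 0.5% DMSO, duplicate eight-point half-log series topping at 100 uM. Gain or loss of signal fitted versus DMSO vehicle.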

[17] = read-out: Bcl-2 (BAX) gene, BAX (gene 581); assay: LTEA_HepaRG_BAX: Life Technologies and Expression Analysis (LTEA) Assay for Bcl-2 (BAX) gene using HepaRG (AID 2283470)
Outline: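 Human HepaRG cells treated in duplicate for 48 h across eight concentrations (max 100 uM, 0.5% DMSO); BAX expression measured by qRT-PCR.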

[18] = read-out: adenosine kinase (ADK) gene, ADK (gene 132); assay: LTEA_HepaRG_ADK: Life Technologies and Expression Analysis (LTEA) Assay for adenosine kinase (ADK) gene using HepaRG (AID 2283471)
Outline: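 HepaRG (human liver), 48 h chemical exposure, 8-pt half-log series, top 100 uM, 0.5% DMSO vehicle. Readout: ADK mRNA by qRT-PCR vs housekeeping genes; bidirectional curve fit relative to DMSO baseline.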

[19] = read-out: Alpha-fetoprotein (AFP) gene, AFP (gene 174); assay: LTEA_HepaRG_AFP: Life Technologies and Expression Analysis (LTEA) Assay for Alpha-fetoprotein (AFP) gene using HepaRG (AID 2283472)
Outline: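 Measures AFP mRNA change in HepaRG after 48 h chemical exposure (8 half-log concentrations, highest 100 uM, 0.5% DMSO). Fold change relative to DMSO, fitted in both directions.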

Measured: AC50

Broad substrate specificity ATP-binding cassette transporter ABCG2 (Homo sapiens), sequence (Q9UNQ0 whole entry, looked up): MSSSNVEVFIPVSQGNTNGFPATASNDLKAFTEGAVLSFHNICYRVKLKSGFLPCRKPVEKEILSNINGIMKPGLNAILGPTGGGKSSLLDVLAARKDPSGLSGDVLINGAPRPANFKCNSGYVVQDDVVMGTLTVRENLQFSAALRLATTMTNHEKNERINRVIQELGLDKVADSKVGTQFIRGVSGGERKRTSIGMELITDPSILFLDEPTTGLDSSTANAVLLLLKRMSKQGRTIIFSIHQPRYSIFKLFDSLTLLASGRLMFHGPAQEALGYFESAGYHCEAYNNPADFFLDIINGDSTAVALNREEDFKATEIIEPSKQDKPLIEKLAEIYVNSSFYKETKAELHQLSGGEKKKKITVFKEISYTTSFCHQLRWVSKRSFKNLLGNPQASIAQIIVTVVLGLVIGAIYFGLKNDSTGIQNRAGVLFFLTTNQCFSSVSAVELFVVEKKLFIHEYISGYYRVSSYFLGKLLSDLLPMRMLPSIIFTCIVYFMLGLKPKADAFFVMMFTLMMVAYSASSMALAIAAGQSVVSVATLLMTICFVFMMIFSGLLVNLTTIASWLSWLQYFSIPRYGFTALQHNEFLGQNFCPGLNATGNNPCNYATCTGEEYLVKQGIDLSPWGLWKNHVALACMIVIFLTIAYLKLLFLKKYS

O=C(c1ccc(O)cc1O)c1ccc(O)cc1O
inactive: all assays above

CC(C)CCCCCCc1ccc(O)cc1
active: [2] 50 µM
not listed: [13]
inactive: all other assays above

COC(=O)c1ccccc1C(=O)O
inactive: all assays above

CC(=O)[C@H]1CC[C@H]2[C@@H]3CCC4=CC(=O)CC[C@]4(C)[C@H]3CC[C@]12C
inactive: [6] | [16]
active: [1] 34.1 µM | [2] 34.6 µM | [3] 77.8 µM | [4] 80.5 µM | [5] 47.8 µM | [7] 79.3 µM | [8] 30 µM | [9] 28.2 µM | [10] 58.5 µM | [11] 78.9 µM | [12] 12.5 µM | [13] 83.2 µM | [14] 75.8 µM | [15] 30 µM | [17] 27 µM | [18] 88.7 µM | [19] 24.4 µM

CCCOC(=O)c1ccc(C(=O)OCCC)nc1
active: [2] 24.8 µM
inactive: all other assays above

C#C[C@]1(O)CC[C@H]2[C@@H]3CCC4=CC(=O)CC[C@@H]4[C@H]3CC[C@@]21CC
active: [7] 0.156 µM | [10] 0.0365 µM
inactive: all other assays above
